SSB-PriA inh – inhibitors of Klebsiella pneumoniae PriA binding to SSB C-terminal tail, primary screen, biochemical, AlphaScreen | AID 1272365, 2023 | AlphaScreen SSBct-PriA binding, biotinylated peptide | PriA–SSB C-terminal tail interaction (Klebsiella pneumoniae) | hit rate 0.6% among 430,000 | inhibition, % at 33 µM; in the data active = inhibition mostly above about 37%, no sharp cut-off; inactive = mostly below about 20%;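 also: plate controls were negative control peptide for no effect and reference peptide for full effect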
BH1578 lux ind – inducers of Vibrio cholerae quorum light production without autoinducers, primary screen, BH1578 luxS cqsA deficient, single point; AID 588436, 2011; hit rate 0.16% among 350,000; activation, % at 18.7 µM; V. cholerae BH1578 lux reporter, luminescence, 6 h; in the data active = activation mostly above about 9.7%, no sharp cut-off
CCHFV vOTU inh – CCHFV vOTU protease inhibitors, primary screen, biochemical, Pep-AMC substrate, fluorescence; Crimean-Congo hemorrhagic fever virus L polyprotein viral ovarian tumor (vOTU) protease …; inhibition, % at 11.5 µM; hit rate 0.55% among 370,000; in the data active = inhibition above about 30%; also: 0% = vehicle wells with enzyme and 100% = no enzyme wells
VHR inh abs – VHR1 phosphatase inhibitors, primary screen, biochemical, absorbance, uHTS | Dual specificity protein phosphatase 3 (Homo sapiens), P51452 | recombinant VHR phosphatase, pNPP absorbance | inhibition, % at 13.3 µM | hit rate 0.52% among 290,000; in the data active = inhibition above about 50%
3CLpro inhibitor – SARS-CoV 3CLpro protease inhibitors, primary screen, biochemical, quenched FRET; Replicase polyprotein 1ab (Severe acute respiratory syndrome coronavirus), P0C6X7; recombinant SARS-CoV 3CLpro, quenched FRET peptide cleavage; inhibition, % at 6 µM; hit rate 0.14% among 290,000; AID 1706, 2009; in the data active = inhibition above about 12%
TcdB inh – TcdB glycohydrolase inhibitors, primary screen, biochemical, single point, plate reader | TcdB glycohydrolase enzymatic assay | hit rate 0.24% among 350,000 | inhibition, % at 9.99 µM | Toxin B (Clostridioides difficile), P18177 | AID 652162, 2013; in the data active = inhibition above about 10%
Active calls of the source: *; i = inactive; / = not tested or not shown; ! = not confirmed by another sample. The list is not random: actives were taken first. Their share in the collection is about 1.3%.

SMILES	SSB-PriA inh	BH1578 lux ind	CCHFV vOTU inh	VHR inh abs	3CLpro inhibitor	TcdB inh
Cc1ccc(S(=O)(=O)NCCCNS(C)(=O)=O)cc1	-1	0	-3	3	6	3
COc1ccc(NC(=O)CC2NC(=O)NC2=O)cc1 (stereo not drawn)	2	/	/	/	/	/
Cn1nnnc1SCc1ccc(O)c2ncccc12	124*	/	/	/	/	/
CC1=NN(c2ccc(Cl)cc2)C(=O)C1C(c1cccc(O)c1)c1c(C)[nH]n(-c2ccc(Cl)cc2)c1=O (stereo not drawn)	27	0	/	5	0	/
CCOc1ccc(CCN2C(=S)N([C@@H](Cc3ccc(O)cc3)CN3CCC[C@@H]3CN3C(=S)NC[C@@H]3Cc3ccccc3)C[C@@H]2Cc2ccccc2)cc1	/	/	14	/	/	1
CNC(=O)NC(=O)COC(=O)c1n[nH]c2ccccc12	-19	-1	-13	6	-1	1
Cc1ccccc1-c1nc(C#N)c(N2CCC(C)CC2)o1	29	0	5	-3	-1	2
NC(=NNC(=O)c1cccs1)c1cc2cc(Cl)ccc2oc1=O	1	/	/	/	/	/
Clc1ccc(N=c2ssnc2Cl)nc1	-2	-2	15	61*	-2	1
COc1cnc(-c2ccccn2)[nH]c1=O	144*!	0	-13	-14	1	1
CCCOc1nc(SCCC)nc2c1cnn2-c1ccccc1	-16	-1	-3	53*	-2	0
Cc1cc2cc(C#N)c(NCCNC(=S)NCCCN3CCOCC3)nc2cc1C	1	i	-27	60*	10	1
CC(=O)Nc1ccc(NC(=O)CSc2nc(-c3cccc(F)c3)nc3c2c(=O)n(C)c(=O)n3C)cc1	-3	/	/	/	/	/
O=C(Nc1ccc(-c2csc(Nc3cccnc3)n2)cc1)c1ccc(C(F)(F)F)nc1	-12	/	/	/	/	/
Cc1[nH]c(C)c(S(=O)(=O)N2CCCCC2C)c1C(=O)N1CCCC1 (stereo not drawn)	-3	4	6	56*	-2	0
CCC(=O)N1CCc2ccc(NS(=O)(=O)c3ccc(Cl)s3)cc2C1	6	/	/	/	/	/
O=S(=O)(c1ccccc1)N1CCN(Cc2nnc(-c3ccccc3)o2)CC1	/	i	11	/	/	10*
Cc1nc2scc(-c3cccs3)c2c(=O)[nH]1	4	0	-1	55*	3	/
Nc1ccc(Sc2ccc(N)cc2)cc1	7	-1	11	/	/	13*
Cc1c(C(=O)c2ccccc2)c2ccccn2c1CCc1ccccn1	2	0	9	18	1	13*
O=C(Nc1sc2c(c1C(=O)O)CCCC2)c1ccc(Cl)cc1	-1	2	6	-4	5	12*
Cc1ccc([N+](=O)[O-])cc1-c1[nH]c(-c2ccc(O)c(O)c2)nc1-c1ccccc1	49	25*	2	11	4	/
O=C(CN1C(=O)S/C(=C\c2cccs2)C1=O)Nc1ccc(C(=O)O)c(O)c1	9	-2	23	-5	14*	0
N#C/C(=C\c1ccc(-c2ccc(Cl)cc2[N+](=O)[O-])o1)C(=O)N1CCCCC1	34	/	/	/	/	/
CNc1nc(-c2ccccn2)nnc1-c1ccccc1	91*	-1	5	33	4	/
SMILES	SSB-PriA inh	BH1578 lux ind	CCHFV vOTU inh	VHR inh abs	3CLpro inhibitor	TcdB inh
COc1cccc(NC(=O)NCC(c2ccsc2)N2CCOCC2)c1OC (stereo not drawn)	9	/	/	/	/	/
CC(=O)Nc1cccc(NC(=O)CSC2=Nc3cccnc3Nc3ccccc32)c1	-8	/	/	/	/	/
CCCCCc1c(-c2ccccc2F)ncn1CCc1ccccc1OC	/	/	20	/	/	1
COc1ccc(C(=O)Nc2ccccc2C(=O)O)cc1Cl	-4	0	-1	-10	-5	10*
CCOC(=O)C1CCCN(C2=NC(=O)/C(=C/c3ccc(OC)cc3)S2)C1 (stereo not drawn)	0	1	20	-12	-4	1
O=C(NC1CCN(C(=O)c2cc(-c3cccc(Cl)c3)n[nH]2)CC1)c1ccccc1F	-4	/	/	/	/	/
COc1ccccc1Nc1n[nH]c(=S)s1	1	i	-12	51*	3	6
O=C(CSc1nc(-c2ccccc2)ns1)c1ccc(Cl)cc1	6	/	/	/	/	/
CC1=CC(=O)c2ccccc2C1=O	-2	0	11	9	-4	1
